# G9a block – blocks human histone lysine methyltransferase G9a. Q96KQ7. G9a H3K9 monomethylation, AlphaScreen, 2 h. Potency, µM (series often up to 102 µM), for inactives: at the highest dose activity, negative = inhibition, usual class: inhibitors. 350,000 tested, 8.8% active; further: on the % scale 0 is the no-effect control and ±100 the full control effect; nearly all actives have a fitted effect of over 75% in size
#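 Quantitative HTS format: methyltransferase activity on a biotin-tagged H3K9 peptide is measured by AlphaScreen, using a rabbit anti-monomethyl-H3K9 antibody with streptavidin donor and anti-IgG acceptor beads. Final levels are 20 nM enzyme, 500 nM peptide, 20 uM SAM; 2 h RT.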
# Sfp PPTase inh – inhibitors of Bacillus subtilis Sfp phosphopantetheinyl transferase. Q9F4F7. Biochemical Sfp PPTase activity, qHTS. Potency, µM, without a hit: largest response in the series, negative = inhibition, actives largely listed as inhibitors. 310,000 tested, 3.5% active;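 further: the enzyme is Sfp with the accession as filed and its product quenches rhodamine fluorescence; 0% = enzyme reaction without inhibitor and -100% = no enzyme wells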
#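 Buffer: 50 mM Hepes-Na pH 7.6, 10 mM MgCl2, 0.01% Nonidet P-40, 0.01% BSA. Enzyme 15 nM, pre-exposed to compound 15 min; substrates then added and fluorescence change tracked over 30 min.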
# BAZ2B inh – BAZ2B (human) inhibition. Q9UIF8. AlphaScreen BAZ2B-H3K14Ac peptide displacement. Potency, µM (top dose mostly 114 µM), inactives show at the highest dose activity change, negative = inhibition, most hits filed as inhibitors. 360,000 tested, 4.4% active. AID 504333; further: on the % scale 0 is the no-effect control and ±100 the full control effect; nearly all actives have a fitted effect of over 60% in size
# Target sequence (Q9UIF8 whole entry, looked up): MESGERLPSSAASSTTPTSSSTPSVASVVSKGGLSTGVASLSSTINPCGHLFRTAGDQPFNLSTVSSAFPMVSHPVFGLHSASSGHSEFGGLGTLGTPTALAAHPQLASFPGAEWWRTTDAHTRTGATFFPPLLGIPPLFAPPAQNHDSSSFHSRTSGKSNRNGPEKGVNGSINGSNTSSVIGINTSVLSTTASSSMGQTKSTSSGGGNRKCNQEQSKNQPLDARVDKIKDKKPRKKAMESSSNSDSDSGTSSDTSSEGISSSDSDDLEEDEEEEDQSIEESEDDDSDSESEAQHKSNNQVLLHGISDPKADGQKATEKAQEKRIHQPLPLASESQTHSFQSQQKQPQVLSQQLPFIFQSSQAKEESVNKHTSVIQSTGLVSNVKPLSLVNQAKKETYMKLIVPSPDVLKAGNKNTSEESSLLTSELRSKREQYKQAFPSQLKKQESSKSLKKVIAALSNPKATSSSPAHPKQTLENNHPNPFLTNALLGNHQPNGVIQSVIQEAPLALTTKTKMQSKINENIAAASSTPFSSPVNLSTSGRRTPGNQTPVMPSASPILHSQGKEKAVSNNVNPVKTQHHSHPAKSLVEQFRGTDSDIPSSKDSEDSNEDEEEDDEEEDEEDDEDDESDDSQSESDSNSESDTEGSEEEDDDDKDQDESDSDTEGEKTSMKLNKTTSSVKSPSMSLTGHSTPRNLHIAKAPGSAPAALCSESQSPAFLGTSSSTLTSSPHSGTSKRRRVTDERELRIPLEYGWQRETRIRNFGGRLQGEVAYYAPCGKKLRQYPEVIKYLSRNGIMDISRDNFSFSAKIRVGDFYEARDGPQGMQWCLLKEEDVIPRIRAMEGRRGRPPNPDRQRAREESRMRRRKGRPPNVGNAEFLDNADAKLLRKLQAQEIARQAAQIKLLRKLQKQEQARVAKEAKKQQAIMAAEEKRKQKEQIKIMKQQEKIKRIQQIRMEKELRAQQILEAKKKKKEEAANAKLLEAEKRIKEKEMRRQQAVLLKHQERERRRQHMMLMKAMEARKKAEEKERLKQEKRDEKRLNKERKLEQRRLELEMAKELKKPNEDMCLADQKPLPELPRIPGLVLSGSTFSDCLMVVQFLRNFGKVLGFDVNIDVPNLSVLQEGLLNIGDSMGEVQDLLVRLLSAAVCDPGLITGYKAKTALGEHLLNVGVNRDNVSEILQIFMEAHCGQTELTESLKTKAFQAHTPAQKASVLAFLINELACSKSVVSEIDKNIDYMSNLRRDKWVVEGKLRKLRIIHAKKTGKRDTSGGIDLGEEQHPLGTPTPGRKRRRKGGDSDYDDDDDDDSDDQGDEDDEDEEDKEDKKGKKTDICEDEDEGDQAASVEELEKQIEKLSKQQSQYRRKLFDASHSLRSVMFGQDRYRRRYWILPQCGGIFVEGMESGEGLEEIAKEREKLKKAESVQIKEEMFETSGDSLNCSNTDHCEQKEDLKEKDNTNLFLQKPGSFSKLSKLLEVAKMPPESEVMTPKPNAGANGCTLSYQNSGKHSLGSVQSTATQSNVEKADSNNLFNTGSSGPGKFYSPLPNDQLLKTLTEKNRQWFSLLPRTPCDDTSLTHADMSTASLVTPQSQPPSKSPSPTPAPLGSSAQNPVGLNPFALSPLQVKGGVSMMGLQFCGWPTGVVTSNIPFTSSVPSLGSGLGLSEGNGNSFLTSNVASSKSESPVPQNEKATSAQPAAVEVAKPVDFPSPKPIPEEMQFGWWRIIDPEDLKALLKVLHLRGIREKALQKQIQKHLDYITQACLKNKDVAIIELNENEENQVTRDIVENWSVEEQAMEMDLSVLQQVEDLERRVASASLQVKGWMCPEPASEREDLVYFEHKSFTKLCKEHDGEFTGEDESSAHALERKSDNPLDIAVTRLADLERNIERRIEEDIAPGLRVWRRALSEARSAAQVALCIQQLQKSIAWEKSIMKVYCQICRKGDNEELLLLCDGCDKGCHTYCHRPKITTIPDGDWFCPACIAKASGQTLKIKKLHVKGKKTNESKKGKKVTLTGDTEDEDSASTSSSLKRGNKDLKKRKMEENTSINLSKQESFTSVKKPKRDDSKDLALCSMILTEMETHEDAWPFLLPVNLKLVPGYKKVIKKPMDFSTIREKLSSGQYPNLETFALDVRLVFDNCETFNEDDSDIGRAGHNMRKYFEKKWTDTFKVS
#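 BAZ2B (50 nM) with biotin-H3(5-23)K14Ac peptide (50 nM) in PBS pH 7.4, 0.01% Tween-20, preformed 30 min, then compound 30 min at room temperature; top concentration 110uM. AlphaScreen streptavidin donor/nickel chelate acceptor beads (10 ug/mL final), 20 min dark, signal read.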
# PLK1 PBD block – PLK1 (human) polo-box domain binding inhibition. P53350. Plk1 PBD binding of FITC phosphopeptide, fluorescence polarization. Potency, µM, for inactives: max response, negative = inhibition, usual class: inhibitors. 360,000 tested, 2.8% active. AID 720504; further: series mostly up to about 57 µM; on the % scale 0 is the no-effect control and ±100 the full control effect; nearly all actives have a fitted effect of over 65% in size
# HP1b binding inh – HP1-beta chromodomain-methylated histone interaction inhibition | P83916 | AlphaScreen HP1-beta / biotin-H3K9me3 peptide binding | Potency, µM (doses to about 114 µM), for inactives: at the highest dose activity change, negative = inhibition, hits mostly inhibitors | 390,000 tested, 0.56% active | AID 540317; further: nearly all actives have a fitted effect of over 70% in size
#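 Compound inhibition of the preformed complex between 50 nM HP1-beta and 50 nM biotinylated H3K9me3 peptide was read by AlphaScreen. Buffer was PBS pH 7.4 with 0.01% Tween-20. Incubations ran 30 min at room temperature, with 10 ug/mL donor/acceptor beads.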
# JMJD2A Tudor – inhibitors of human JMJD2A Tudor domain | AID 504339 | O75164 | 390,000 tested, 4.4% active | Potency, µM (top dose mostly 114 µM), inactives show at the top dose activity change, negative = inhibition, hits mostly inhibitors | AlphaScreen JMJD2A-Tudor / H3K4me3 peptide binding; further: on the % scale 0 is the no-effect control and ±100 the full control effect; nearly all actives have a fitted effect of over 50% in size
# * hit, by the source's call; u = inconclusive; x = no result given; [ ] = dose if it differs, or a comment. Sampled rows, rich in hits. Any-hit rate of the full collection: about 12%. The call rests on the fitted dose curve; in most records, active means well fitted curve in the direction sought with a large enough effect; inconclusive means small, poorly fitted or top-dose-only effect, or another doubt; inactive means no such curve, though single readings can be large; an effect the other way counts as inactive or inconclusive. Potency means the concentration at half of the fitted maximal effect.
SMILES,G9a block,Sfp PPTase inh,BAZ2B inh,PLK1 PBD block,HP1b binding inh,JMJD2A Tudor
Cc1ccc(Cl)cc1NC(=O)CCCn1c(=O)c2cccn2c2ccccc21,u,x,-15%,x,23%,-29%
CCCCn1c(N)c(N(CCOC)C(=O)c2ccco2)c(=O)[nH]c1=O,u,x,-1%,-4%,30%,-16%
CCn1c(=O)n(CC)c2cc(N3CCCC3)c(NC(=O)c3ccccc3C)cc21,50µM*,-10%,u,-21%,-2%,u
CCC1CCc2nc3sc(C(=O)Nc4cccc(C(F)(F)F)c4)c(N)c3cc2C1 (stereo not given),-26%[59 µM],x,6%,x,30%,-4%
COc1ccccc1OCC(=O)Nc1nnc(-c2ccco2)s1,u,-7%,u,-26%,20%,u
N#CCN1CCC(c2cc(-c3ccco3)n[nH]2)CC1,-42%,11µM*,-16%,30µM*,u,-21%[11.4 µM]
O=C(CSc1ccccc1F)NCC1(N2CCCCC2)CCCCC1,-1%[59 µM],x,9%,-3%,62%,-9%
CC(=O)c1ccc(NC(=O)Cn2ncc3c4ccccc4n(Cc4ccccc4)c3c2=O)cc1,7%[59 µM],x,-3%,x,10%,-17%
COc1ccccc1NC(=O)Nc1nc(CC(=O)Nc2cc(F)ccc2F)cs1,32µM*,x,-37%,-6%,-17%,-34%
Cc1[nH]n(C(N)=S)c(=O)c1N=Nc1ccc(S(=O)(=O)N2CCCCCC2)cc1,-21%[59 µM],6%,u,-29%,u,u
Cc1ccc(NC(=O)CCc2c(C)nc3nc(C)nn3c2C)c(Cl)c1,5%[59 µM],x,-6%,x,47%,0%
N=C(N)SCc1ccc(O)c([N+](=O)[O-])c1,32µM*,79µM*,-22%,-28%,11%,-8%[11.4 µM]
Cc1ccc(S(=O)(=O)/N=C2/C=C(Sc3ncn[nH]3)C(=O)c3ccccc32)cc1,0.56µM*,3.2µM*,45µM*,0.75µM*,8.9µM*,2.8µM*
O=C(O)c1cccc2c1-c1ccccc1/C2=N\Nc1ccccc1,50µM*,13µM*,-31%,38µM*,22%,u
O=C(N/N=C/c1ccc([N+](=O)[O-])o1)C1CC1,u,10%,50µM*,-14%,24%,u
CCCCN1C(=O)/C(=c2\sc3nc(=O)c(-c4ccccc4)nn3c2=O)c2ccccc21,u,16µM*,u,27µM*,u,u
Cc1cc(C)nc(NNC2=CC(=[N+]3CCCCC3)CC(C)(C)C2)n1,u,-86%,-12%,-7%,u,-39%
COc1cccc(NC(=O)COC(=O)C2CC(=O)N(c3ccc(C)cc3)C2)c1 (stereo not given),4%[2.33 µM],x,1%,-8%,20%,-17%
C/C(=N/NS(=O)(=O)c1ccc(C)cc1)c1c[nH]c2ccccc12,25µM*,-13%,-17%,4%,30%,-18%
O=C(Cc1ccccc1)NNC(=S)Nc1ccccc1,u,14%,0%,-13%,38%,-3%
C=CCn1c(CNC(=O)c2ccco2)nnc1SCC(=O)c1ccccc1,u,45µM*,11%,-18%,32%,4%
CC(=O)c1cccc(N=c2scc(-c3ccc(S(=O)(=O)N4CCOCC4)cc3)n2CCO)c1,45µM*,-9%,u,u,u,-34%[57.1 µM]
COc1ccc2c(c1)C(c1ccccc1OC)CC(=O)O2 (stereo not given),35µM*,0%,x,x,x,x
CN(C)S(=O)(=O)c1cccc(-c2nn(-c3ccccc3)cc2/C=C(\C#N)c2nc3ccccc3[nH]2)c1,26%[59 µM],4%,3%,-6%,52%,-7%
COc1cc2c(cc1OC)C(c1ccc(-c3ccccc3Cl)o1)=NCC2,7.1µM*,-18%,28µM*,-13%,u,u
SMILES,G9a block,Sfp PPTase inh,BAZ2B inh,PLK1 PBD block,HP1b binding inh,JMJD2A Tudor
COc1ccc2sc(N(CCCN(C)C)C(=O)c3ccc(S(=O)(=O)N4CCCc5ccccc54)cc3)nc2c1,40µM*,x,28µM*,-10%,u,20µM*
CC(C)CN1CCCC2(CCN(S(=O)(=O)c3ccccc3)CC2)C1,8%[12.7 µM],14%,x,x,x,x
CCCNS(=O)(=O)c1ccc(-n2cnnn2)c(OC)c1,3%,10%,-3%,2%,46%,-9%
Cc1cc2nc3s/c(=C/c4ccc(-c5ccccc5C(=O)O)o4)c(=O)n3c2cc1C,3.5µM*,79µM*,50µM*,u,u,32µM*
Cc1cc(C(=O)CCl)c(C)n1CCc1ccccc1,50µM*,20µM*,-23%,27µM*,u,45µM*
COc1ccc(-n2c(SCC(=O)Nc3ncc(Cl)cc3Cl)nc3ccccc32)cc1,45µM*,u,-29%,x,x,x
CC(C)C[C@@H](CN)NC(=O)c1nc[nH]c1C(=O)N[C@@H](CC(C)C)C(=O)CNC[C@H](C)NC(=O)c1nc[nH]c1C(=O)N[C@@H](CC(=O)O)C(=O)O,x,x,x,-23%,54%,79µM*
Cc1cccc(CN2C(=O)N/C(=C/c3ccc(C)s3)C2=O)c1,1%[12.7 µM],-24%,5%,23%,48%,3%
C/C=C/C=C/C(=O)N1CC2(CC(c3cccc(NC(=O)CCCCC)c3)=NO2)C[C@H]1C(N)=O (stereo not given in full),u,22µM*,-6%,-29%,-4%,-28%
COc1ccc(C2(C(=O)Nc3ccc(S(=O)(=O)Nc4nc(C)cc(C)n4)cc3)CCCC2)cc1OC,50µM*,4%,-11%,-4%,3%,-19%
O=C(NCc1ccc2[nH]c3c(c2c1)CCCC3)c1ccc(S(=O)(=O)N2CCCC2)cc1,45µM*,7%,-37%,-4%,7%,-27%
COc1ccc(NC(=O)CSc2nnc(NC(=O)Nc3ccc(OC)cc3)s2)cc1,u,x,-18%,x,33%,-11%
CCN(Cc1cccs1)C(=O)CN1C(=O)NC2(CCCc3ccccc32)C1=O (stereo not given),6%[12.7 µM],x,8%,-7%,30%,-18%
Cn1c(=O)[nH]c(=O)c2c1nc(Br)n2C/C=N/NC(=O)c1ccccc1,0%,4%,0%,4%,27%,2%
Cc1scc(-c2n[nH]c(=S)n2C(C)c2ccccc2)c1C (stereo not given),2µM*,11%,u,-4%,16%,79µM*
CN1c2ccccc2C(C)(C)C12CCCC(=O)N2 (stereo not given),8.9µM*,-29%,50µM*,-13%,45%,u

# Source: PubChem
